Q: How did the Kinases covered (MINK1) turn out when `Cc1ccc(-c2cc(-c3c[nH]nc3-c3ccccn3)ccn2)cc1` [GW684088] was run?
A: MINK1

Q: How did the Kinases covered (MKNK1) turn out when `COc1cc2ncnc(Nc3ccc(F)c(Cl)c3)c2cc1O[C@H]1CC[C@H](N)CC1` [BIBW3133BS] was run?
A: MKNK1

Q: Which Kinases covered (MKNK2) does the source give for `CCCc1cc(N2CCCN(C)CC2)nc2sc3c(N)ncnc3c12` [BI00604564] here?
A: MKNK2

Q: With `CNc1nc(Nc2ccc(C(=O)N3CCOCC3)cc2OC)nc2[nH]cc(Cl)c12` [JH-II-127] as the compound, how does the Kinases covered (MLCK) read?
A: MLCK

Q: With `CCn1c(-c2nonc2N)nc2cncc(CNC3CCNCC3)c21` [SB-747651A] as the compound, how does the Kinases covered (MSK1) read?
A: MSK1

Q: How did the Kinases covered (MTOR) turn out when `COc1ccc(-c2cc3c(C)nc(N)nc3n([C@H]3CC[C@H](O)CC3)c2=O)cn1` [PFE-PKIS 40] was run?
A: MTOR

Q: How did the Kinases covered (MTOR) turn out when `COc1ccc(-c2cc3c(C)nc(N)nc3n([C@H]3CC[C@H](OCCO)CC3)c2=O)cn1` [PFE-PKIS 29] was run?
A: MTOR

Q: With `Nc1ncnc2occ(-c3ccc(NC(=O)Nc4cc(C(F)(F)F)ccc4F)cc3)c12` [GW770249X] as the compound, how does the Kinases covered (MUSK) read?
A: MUSK

Q: For `CNC(=O)c1c(F)cccc1Nc1nc(Nc2cc3c(cc2OC)CCN3C(=O)CN(C)C)nc2[nH]ccc12` [GSK1838705], which Kinases covered (MYLK) is on record?
A: MYLK

Q: How did the Kinases covered (NEK2) turn out when `C[C@@H](Oc1cc(-n2cnc3ccc(CN4CCN(C)CC4)cc32)sc1C(N)=O)c1ccccc1C(F)(F)F` [GSK461364] was run?
A: NEK2

Q: How did the Kinases covered (NEK2) turn out when `C[C@@H](Oc1cc(-n2cnc3ccc(OC4CCN(C)CC4)cc32)sc1C(N)=O)c1ccccc1Cl` [GSK579289A] was run?
A: NEK2

Q: And the Kinases covered (NEK9)?
A: NEK9

Q: How did the Kinases covered (NEK3) turn out when `CC(C)C(=O)N[C@@H]1CCN(C(=O)Nc2nc3c(s2)-c2nc(-c4ccccc4Cl)ncc2CC3)C1` [BI00047804] was run?
A: NEK3

Q: What about the Kinases covered (NEK5) of the same compound?
A: NEK5

Q: With `CCOc1ccc2c(-c3ccnc(Nc4cc(OC)cc(C(F)(F)F)c4)n3)cnn2n1` [GW807982X] as the compound, how does the Kinases covered (NEK6) read?
A: NEK6

Q: For `COc1cc2ncn(-c3cc(O[C@H](C)c4ccccc4Cl)c(C(N)=O)s3)c2cc1OC` [GSK237701A], which Kinases covered (NEK9) is on record?
A: NEK9

Q: With `Cc1cn(-c2cc(NC(=O)c3ccc4c(c3)CN(c3cncnc3)C[C@@H]4C)cc(C(F)(F)F)c2)cn1` [D2202-1] as the compound, how does the Kinases covered (NTRK2) read?
A: NTRK2

Q: Which Kinases covered (NTRK3) does the source give for `CC(=O)c1cccc(NC(=O)NC2CCN(c3ccnc(Nc4ccc(F)cc4)n3)C2)c1` (stereo not drawn) [GSK1379710] here?
A: NTRK3

Q: `COc1ccccc1-c1cc(/C=C2\C(=O)Nc3ncc(Br)cc32)cc(Br)c1O` [GW442130X] was tested. Which Kinases covered (NTRK3) did it give?
A: NTRK3

Q: For `C[C@@H]1CCNC(=O)c2cc3ccc(C(=O)Nc4nc5ccccc5n4CCCN(C)C)cc3n21` [BI00645435], which Kinases covered (NUAK2) is on record?
A: NUAK2

Q: `CCC(=O)Nc1cccc(Oc2nc(Nc3ccc(N4CCN(C)CC4)cc3OC)ncc2Cl)c1` [WZ4003] was tested. Which Kinases covered (NUAK2) did it give?
A: NUAK2

Source: publication PMC7826789 (International Journal of Molecular Sciences, 2021)
